The entries come from a sample that favours hits as a whole.
CD40 NFkB inh = inhibitors of CD40-induced NF-kB signaling, primary screen, BL2 cells, luciferase reporter, single point; CD40L-induced, 4 h; inhibition, % at 10 µM; 83,000 tested, 0.94% active; AID 1053188, 2014;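 active means mean inhibition of at least 50% with a set share of replicates also reaching that level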;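 further: 0% = neutral control wells and 100% = IKK inhibitor VII at 50 µM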
Active calls of the source: *; [ ] = dose if it differs, or a comment.

SMILES	CD40 NFkB inh
COc1cccc2sc(N3CCN(c4nc5ccccc5s4)CC3)nc12	5
COc1cc(C(=O)O[C@H]2CC(C)=CC[C@@]3(C)CC[C@@](O)(C(C)C)[C@H]23)ccc1O	52*
COc1ccc2c3c([nH]c2c1)[C@@H](CO)N(C(=O)C1CCOCC1)CC31CCN(Cc2nccs2)CC1	-15[25 µM]
COc1ccccc1S(=O)(=O)N1[C@@H]2CNC[C@H]1C2c1ccc(/C=C/c2ccccc2)cc1 (stereo partly drawn)	14[25 µM]
Cn1ccnc1SCC(=O)Nc1ccc2c(c1)OC(F)(F)O2	-20
CC1CCN(CCNC(=S)Nc2ccc(Cl)cc2)CC1	-3
CCN(CC(=O)Nc1c(F)cccc1F)C(=O)CNC(=O)c1ccc(Br)o1	-5
OC(c1cc(-c2cccc(Cl)c2)nc2ccccc12)C1CCCCN1 (stereo not drawn)	65*
COc1ccc(NC(=O)Nc2ccc3c(c2)C(=O)N([C@@H](C)CO)C[C@H](C)[C@@H](CN(C)Cc2ccc(C(F)(F)F)cc2)OCCCC[C@H](C)O3)cc1	-6
COc1cccc(-c2ccc(C3[C@@H]4CN(C(=O)Cc5ccncc5)C[C@H]3N4)cc2)c1 (stereo partly drawn)	-8[25 µM]
CNS(=O)(=O)c1cccc(C(=O)OCC(=O)c2ccc3c(c2)OCCO3)c1	25
C[C@H]1CN([C@@H](C)CO)C(=O)c2cc(C#CCc3ccccc3)cnc2O[C@H]1CN(C)C(=O)C1CCOCC1	0[25 µM]
O=C(C[C@H]1C[C@@H]2c3cc(NC(=O)C4CCOCC4)ccc3O[C@@H]2[C@@H](CO)O1)NCCN1CCCCC1	-18[25 µM]
Cc1onc(-c2c(Cl)cccc2Cl)c1COC(=O)c1ccc(Cl)cc1	8
CC(=O)N(C)C[C@H]1Oc2ccc(NS(C)(=O)=O)cc2C(=O)N(C)C[C@H]1C	-18
Cc1cccc(S(=O)(=O)N(C)C[C@@H]2OCc3ccccc3-c3c(n(C)c4ccccc34)C(=O)N([C@H](C)CO)C[C@@H]2C)c1	15
C[C@@H]1CN([C@H](C)CO)C(=O)c2cc(NC(=O)Nc3cccc4ccccc34)ccc2O[C@@H](C)CCCCO[C@@H]1CN(C)Cc1ccc(C(F)(F)F)cc1	32[25 µM]
Oc1ccc2ccccc2c1CNc1ccccc1	-4
CN1C(=O)c2cc(NC(=O)C3CCC3)ccc2OC[C@H]2O[C@@H](CC(=O)NCCc3ccncc3)CC[C@H]21	-2
CO[C@@H](CN(C)Cc1ccc2c(c1)OCO2)[C@@H](C)CN(C(=O)Nc1ccc(F)cc1)[C@H](C)CO	-1[25 µM]
CN(C(=O)COC(=O)CSc1ccccc1)c1c(N)n(Cc2ccccc2)c(=O)[nH]c1=O	5
C[C@@H]1CN([C@H](C)CO)C(=O)c2c(c3ccccc3n2C)-c2ccccc2CO[C@H]1CN(C)C(=O)Nc1cccc(F)c1	5
CCCNC(=O)N1[C@H](CO)[C@@H](c2ccc(C3=CCCCC3)cc2)[C@@H]1C#N	1[25 µM]
CO[C@H](CN(C)C(=O)Nc1ccc(Cl)cc1)[C@@H](C)CN(Cc1ccccc1Cl)[C@H](C)CO	-9[25 µM]
COc1ccc2c3c([nH]c2c1)[C@H](CO)N(C(=O)Nc1ccc(F)cc1)CC31CN(C(=O)c2ccccn2)C1	-24[25 µM]
SMILES	CD40 NFkB inh
Cc1cc(C(=O)NCCC(c2ccccc2)c2ccccc2)c(C)o1	80*
O=C(c1ccccc1)N1CC[C@@H]2[C@H]1c1cc(-c3ccccc3F)ccc1N[C@@H]2CO	4
Cc1cccc(C2c3[nH]c4ccccc4c3CCN2C(=O)c2cc(CC(C)C)[nH]c(=O)n2)n1 (stereo not drawn)	-1
O=C(C[C@H]1C[C@H]2c3cc(NS(=O)(=O)c4ccc(F)cc4)ccc3O[C@H]2[C@H](CO)O1)NC1CCCC1	2
C[C@H]1CN([C@@H](C)CO)C(=O)c2c(c3ccccc3n2C)-c2ccccc2CO[C@@H]1CN(C)C(=O)Cc1ccccc1	21
O=C(/C=C/c1ccccc1)Nc1cccc(C(=O)O)c1	82*
CCCCCCCCCCCCCCCC[n+]1ccccc1	99*
CC(=O)Nc1ccc(S(=O)(=O)CC(=O)CS(=O)(=O)c2ccc(NC(C)=O)cc2)cc1	5
C[C@H](CO)N1C[C@H](C)[C@H](CN(C)S(=O)(=O)c2ccc(Cl)cc2)Oc2c(NC(=O)Nc3ccc(F)cc3)cccc2C1=O	85*[25 µM]
C[C@@H]1CN([C@H](C)CO)C(=O)c2c(c3ccccc3n2C)-c2ccccc2CO[C@H]1CN(C)C(=O)Nc1cccc(C(F)(F)F)c1	38[25 µM]
COc1ccc(-c2cc(NC=O)c3ncc(-c4cccc(C(=O)N(C)C)c4)n3c2)cn1	-20
Cn1c(CO)nc2cc(N)ccc21	50*
CCOc1ccc(OCc2cccc(C(=O)N3CCOCC3)c2)cc1	90*
C(=NN=C1c2ccccc2-c2ccccc21)c1c[nH]c2ccccc12	-58
CC(C)NC(=O)N1[C@H](C#N)[C@@H](c2ccc(C#CC3CCCC3)cc2)[C@H]1CO	-2
N#C[C@H]1[C@H](c2ccccc2-c2cccc(F)c2)[C@@H](CO)N1C(=O)C1CCOCC1	-4[25 µM]
COCC(=O)N1[C@H](C#N)[C@@H](c2ccccc2-c2ccc(C)cc2)[C@@H]1CO	-8[25 µM]
COc1ccc(OCC(=O)OCC(=O)NCc2ccco2)cc1	9
O=C(c1ccc(-c2nc3ccccc3s2)s1)N1CCOCC1	88*
CS(=O)(=O)Nc1ccc2c(c1)[C@H]1C[C@@H](CC(=O)NCc3cc(F)ccc3F)O[C@@H](CO)[C@H]1O2	-3[25 µM]
Cn1cc(CCC(=O)NCCCc2ccccc2)c2ccccc21	11
O=C(NC(=S)/C(=C1\CCCCCN1)[N+](=O)[O-])c1ccccc1	72*
O=C(c1ccccc1)c1ccc(C(=O)N2CCCC(C(F)(F)F)C2)cc1 (stereo not drawn)	-2
O=C(NC(CO)C(=O)OCc1ccccc1)OCc1ccccc1 (stereo not drawn)	3
O=C(COC(=O)c1ccccc1C(=O)c1ccc(Cl)c([N+](=O)[O-])c1)NC1CC1	98*
SMILES	CD40 NFkB inh
O=C(Nc1ccc2c(c1)[C@H]1C[C@H](CC(=O)N3CCOCC3)O[C@@H](CO)[C@H]1O2)NC1CCCCC1	7
COc1ccc(S(=O)(=O)N(C)C[C@@H]2OCCCC[C@H](C)Oc3ccc(NC(=O)Nc4ccc(F)cc4)cc3C(=O)N([C@H](C)CO)C[C@H]2C)cc1	-4
O=C(Nc1ccccn1)c1ccc(S(=O)(=O)N2CCCC2)cc1	-57
O=C(O)c1ccc2c3c(cccc13)C(=O)N(c1cccc3ccccc13)C2=O	1
N#C[C@@H]1[C@@H](c2ccc(C#Cc3ccccc3F)cc2)[C@H](CO)N1C(=O)C1CCCC1	-7
Cc1ccc(Nc2ncccc2C(=O)O)cc1C	-63
CCOC(=O)CN(c1ccccn1)S(=O)(=O)c1ccccc1	3
COC(=O)C(CC(C)C)NC(=O)C(N)Cc1ccccc1 (stereo not drawn)	12
